# A selection: hits, their analogues and other compounds. The true share with any hit is near 19%.
# IL1B secr inh = blocks inflammasome-driven IL-1 beta release; AID 743279; THP-1 LPS/ATP IL-1B secretion, AlphaLISA, 16 h; stronger effect = lower value; activity change, % at 57.5 µM; hit rate 4.7% among 360,000; in the data active = activity change below about -50%; inconclusive = mostly about -30% to -49%
#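 Secreted IL-1B measured by AlphaLISA bead assay after 16 h compound exposure of THP-1 cells; compounds (final up to 57.5 uM) added 1 h before LPS (250 ng/mL) and ATP (1.25 mM) stimulation; lower signal means less secretion.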
# HT1080 IDH1KD tx = toxicity to HT-1080 IDH1 knockdown cells (counter line); HT-1080 IDH1 knockdown viability, ATP luminescence, 48 h; Potency, µM (titrated, usually from 46.1 µM), inactives show at the highest dose activity, negative = toxicity, usual class: cytotoxic; hit rate 2% among 360,000; AID 686971;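 also: potency is read from the fitted curve at half-maximal effect; 0% = DMSO wells and -100% = cell-free medium wells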
#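 Assay cells: HT-1080 with IDH1 knockdown, 750 per well, RPMI/5% FBS. Exposure: 48 h at 37 °C following 2 h pre-incubation. Read: CellTiter-Glo luminescence; fitted concentration-response, curve class assigned.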
# TDP1 cell noCPT = qHTS for Inhibitors of human tyrosyl-DNA phosphodiesterase 1 (TDP1): qHTS in cells in absence of CPT. DT40 Tdp1-/- hTDP1 cells, no CPT, ATP luminescence, 48 h. Potency, µM (series often up to 46.2 µM), for the others: top-dose activity change, negative = growth inhibition, actives largely listed as inhibitors. hit rate 15% among 420,000; also: potency is read from the fitted curve at half-maximal effect; nearly all actives have a fitted effect of over 55% in size
#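 A cellular qHTS used chicken DT40 cells lacking endogenous Tdp1 but carrying stably transfected human TDP1. Compounds were applied without camptothecin, and cell growth kinetics were judged by ATP-dependent luminescence after ≥48 hr.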
# TDP1 cell CPT = growth inhibition of DT40 Tdp1-/-;hTDP1 cells with camptothecin (screen for TDP1 inhibitors); Potency, µM (highest dose often 46.2 µM), for the others: at the highest dose activity change, negative = growth inhibition, usual class: inhibitors; hit rate 12% among 420,000; AID 686979; chicken DT40 Tdp1-/-;hTDP1 cells + 20 nM CPT, ATP luminescence, 48 h; also: potency is read from the fitted curve at half-maximal effect; nearly all actives have a fitted effect of over 55% in size
#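 Chicken DT40 Tdp1-/- cells complemented with human TDP1, 400 cells/well, exposed to compounds plus 20 nM camptothecin for at least 48 h at 37 C; viability read as ATP content by CellTiter-Glo luminescence.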
# HT1080NT lethal = kills 2HG-producing HT-1080-NT fibrosarcoma cells | HT-1080-NT fibrosarcoma viability, CellTiter-Glo ATP luminescence, 48 h | Potency, µM (series often up to 46.1 µM), inactives show at the highest dose activity, negative = less viability, hits mostly cytotoxic | hit rate 1.6% among 360,000 | AID 686970;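 also: NT is the 2HG producing partner of a matched IDH1 knockdown line; potency is read from the fitted curve at half-maximal effect; 0% = DMSO-treated cells and -100% = media-only wells without cells; nearly all actives have a fitted effect of over 55% in size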
#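 Compounds were tested in concentration-response format on HT-1080-NT cells for 48 hours at 37 degrees C. Cell viability came from CellTiter-Glo luminescence; curves were classified by r2, response magnitude and activity.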
# Numbers without * were called inactive; u = inconclusive; x = not tested or not shown; ! = a repeat was not active; [ ] = another dose, or the depositor's remark. Unless noted, calls follow the shape of the dose curve; as a rule, active = well fitted curve in the direction sought with a large enough effect; inconclusive = small, poorly fitted or top-dose-only effect, or another doubt; inactive = no such curve, though single readings can be large; an effect the other way counts as inactive or inconclusive. Unless noted, % is scaled to controls: 0 for no effect and ±100 for the full control effect.
SMILES,IL1B secr inh,HT1080 IDH1KD tx,TDP1 cell noCPT,TDP1 cell CPT,HT1080NT lethal
O=S(=O)(c1ccc(Cl)cc1)N1CCCC(c2nc(-c3ccc(F)cc3)no2)C1 (stereo not given),-26,11%,u,15µM*,14%
C[C@H](CO)N1C[C@H](C)[C@@H](CN(C)Cc2ccccc2)Oc2ccc(NC(=O)Cn3cnnn3)cc2C1=O,17,8%,-3%,16%,15%
CCOC(=O)c1cnc2c(C(F)(F)F)cccc2c1N1CCN(C)CC1,-12,-26%,-23%,-8%,-24%
Cc1cc(=O)n2[nH]c(-c3ccccc3)cc2n1,85,0%,-12%,-25%,-1%
C[C@@H]1CN([C@H](C)CO)C(=O)c2cc(NC(=O)Nc3ccc(F)cc3)ccc2O[C@H]1CN(C)C(=O)Nc1ccc(C(F)(F)F)cc1,-72*,u,21µM*,16µM*,-19%
Cc1ccc(CN2C(=O)C(CC(C)C)Nc3ncnc(N4CCN(c5ccccn5)CC4)c32)cc1 (stereo not given),-56*,u,18µM*,u,u
O=C(COC(=O)COc1ccc(Cl)cc1Br)NC1CC1,14,-8%,-2%,-11%,-5%
COc1ccc(S(=O)(=O)N2CCCCC2)cc1NC(=O)Cn1cnc2c1c(=O)n(C)c(=O)n2C,14,9%,-21%,3%,4%
COc1ccc(C2c3c(-c4ccccc4O)n[nH]c3C(=O)N2Cc2ccco2)cc1OC (stereo not given),u,-17%,-20%,-6%,u
Cc1nn(-c2nc3ccccc3[nH]2)c(=O)c2ccccc12,-16,1.5µM*,2.1µM*,1.8µM*,1.5µM*
O=C(O)c1ccc(-c2ccccc2Cl)o1,-6,-6%,-17%,-12%,-10%
CCc1nc2c(OCc3ccc(OC(F)F)cc3)cccn2c1N(C)C(=O)c1ccco1,-13,10%,u,u,17%
COCCn1nnnc1C(c1cc2cc(OC)ccc2[nH]c1=O)N1CCC(Cc2ccccc2)CC1 (stereo not given),u,-2%,23µM*,15µM*,0%
CCc1ccccc1N1C(=O)[C@@H]2Cc3ccccc3CN2C1=O,5,4%,u,-14%,10%
CCCCN(CCCC)S(=O)(=O)c1ccc(NC(=O)c2ccc([N+](=O)[O-])cc2Cl)cc1,0,u,21µM*,u,-30%
O=C(CC1SC(=O)N(c2ccccc2)C1=O)Nc1ccccc1 (stereo not given),18,u,-25%,16µM*,0%
CCN(Cc1ccccc1)C(=O)Cn1c(=O)n(-c2ccc(Cl)cc2)c(=O)c2c(C)c(C(=O)N(C)C)sc21,x,x,u,-12%,x
Cc1ccc(S(=O)(=O)N2C(=O)CCC2C(=O)N2CCCCC2)cc1 (stereo not given),27,4%,7%,7%,5%
COc1cc(CN2CCC(C(=O)NC(c3ccc(-c4ccccc4)cc3)c3cnccn3)CC2)cc(OC)c1 (stereo not given),-53*,23µM*,23µM*,9.2µM*,23µM*
Cc1cccc(Oc2ccc3c(c2)Oc2ccccc2NC3=O)c1,x,x,u,16µM*,x
Oc1ccc(Cl)cc1C1=Nc2ccccc2N=C(c2cccc(Br)c2)C1,x,x,u,-30%,x
COc1ccc(Oc2coc3cc(OC(=O)c4cccs4)ccc3c2=O)cc1,11,7%[9.24 µM],-28%,-21%,4%
Cc1sc2ncnc(N3CCC(C(=O)NNC(=O)c4ccc(Cl)cc4)CC3)c2c1C,-81*,-6%,15µM*,16µM*,-9%
COc1ccc(NC(=O)N(Cc2ccc(C)cc2)Cc2ccccn2)c(OC)c1,14,-9%,u,26µM*,-2%
O=C(/C(=C/c1cccnc1)n1ccnc1)c1ccc(Cl)cc1Cl,u,-8%,15µM*,16µM*,5%
SMILES,IL1B secr inh,HT1080 IDH1KD tx,TDP1 cell noCPT,TDP1 cell CPT,HT1080NT lethal
CN(Cc1ccco1)C(=O)C1CCCN(c2ncnc3c2nc2n3CCCCC2)C1 (stereo not given),38,-9%,u,u,-1%
CCCCc1nc2sc3c(c2c(=O)[nH]1)CC(C)(C)OC3,-11,3%,-10%,-16%,0%
COc1ccccc1C(CCNCc1ccccc1)c1ccc(OC(C)C)cc1 (stereo not given),-89*,u,21µM*,16µM*,u
O=C(COC(=O)c1ccc(NS(=O)(=O)c2cccs2)cc1O)Nc1nc2ccccc2s1,0,0%,-2%,5%,0%
COc1cc(NC(=O)Cn2nc(C(F)(F)F)c(Br)c2C)cc([N+](=O)[O-])c1,-15,-9%,21µM*,15µM*,-14%
COC(=O)c1ccccc1NC(=O)/C=C/c1cc(OC)c(OC)c(OC)c1,-85*,-8%,21µM*,21µM*,-4%
O=C(OC[C@H]1O[C@@H](OC(=O)c2cc(O)c(O)c(OC(=O)c3cc(O)c(O)c(O)c3)c2)[C@H](OC(=O)c2cc(O)c(O)c(OC(=O)c3cc(O)c(O)c(O)c3)c2)[C@@H](OC(=O)c2cc(O)c(O)c(OC(=O)c3cc(O)c(O)c(O)c3)c2)[C@@H]1OC(=O)c1cc(O)c(O)c(OC(=O)c2cc(O)c(O)c(O)c2)c1)c1cc(O)c(O)c(OC(=O)c2cc(O)c(O)c(O)c2)c1,x,u,4.6µM*,4.2µM*,11µM*
COc1ccc(CCNC(=O)Cc2c(C)c3c(cc(C)c4c(C)coc43)oc2=O)cc1,x,x,-20%,u,x
COc1cccc(N(C(=O)c2ccco2)C(C(=O)NC2CCCC2)c2ccc(N(C)C)cc2)c1 (stereo not given),-4,1%,16µM*,u,0%
COc1ccc(C(C)=NNS(=O)(=O)c2ccc(C)cc2)cc1OC,u,10%,u,-20%,-5%
CCOC(=O)N1CCN(CC(=O)Nc2ccc([N+](=O)[O-])cc2C(=O)Nc2ccccc2F)CC1,23,-19%,9.2µM*,21µM*,u
CCOc1ccc(CNC(=O)c2ccc(Sc3ccc(Cl)cc3)c(NC(C)=O)c2)cc1,u,u,18µM*,23µM*,-22%
C=CCOc1c(Cl)cc(CNCCCN2CCOCC2)cc1OC,4,-6%,-77%,23µM*,u
O=c1ccc(-c2ccccc2)nn1Cc1ccccc1F,-62*,-20%,-19%,-12%,-5%
COC(=O)c1ccc(C(=O)OC)c(NC(=O)CSc2cccc[n+]2[O-])c1,90,-4%,0.73µM*,0.92µM*,u
C#CCN(C[C@@H]1[C@@H](OC(=O)NCc2ccc(OC)c(OC)c2)[C@@H](OC(=O)NCc2ccc(OC)c(OC)c2)Cn2c(=O)n(CCCCCC)c(=O)n21)S(=O)(=O)c1ccc(C)cc1,-3,11%,-28%,6%,0%
COc1ccc(-c2coc3cc(OC(C)=O)ccc3c2=S)cc1,-1,u,u,26µM*,u
CCn1c(=O)c2cc(C(=O)N3CCN(c4cccc(OC)c4)CC3)sc2c2ccccc21,x,x,13µM*,18µM*,x
CCc1cc(=O)oc2cc(OC(C)C(=O)O)c(Cl)cc12 (stereo not given),11,24%,3%,1%,18%
